Data on 38 compounds can be found in PubChem BioAssay (NCI).

Experiment [1] in a line: NCI Yeast Anticancer Drug Screen. Data for the rad50 strain (AID 155).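 Further: 0% = growth of vehicle-only cultures of the same strain.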 Particulars: S. cerevisiae rad50 strain growth inhibition; at 50.0 µM; hits give high values. The gist of the method: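 Readout: growth inhibition relative to vehicle-treated cultures. Compound exposure was carried out in a genetically defined yeast strain deficient in DNA damage repair.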
A short description of experiment [2]: NCI Yeast Anticancer Drug Screen. Data for the mec2-1 strain (AID 157). The note with it: S. cerevisiae mec2-1 strain, at 50.0 µM, hits give high values. The gist of the method:
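Growth inhibition is read against vehicle-treated controls after compound exposure of the mec2-1 yeast strain, which is defective in DNA damage repair or cell cycle control.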

The nature of experiment [3]: NCI Yeast Anticancer Drug Screen. Data for the sgs1 mgt1 strain (AID 161).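 Further: 0% = growth of cultures given vehicle only.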 Particulars: S. cerevisiae sgs1 mgt1 strain, at 50.0 µM, hits give high values. The gist of the method: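 This yeast growth screen uses a strain with defined DNA-repair lesions; compound-treated growth is compared with vehicle-treated growth.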
Experiment [4] can be described thus: NCI Yeast Anticancer Drug Screen. Data for the cln2 rad14 strain (AID 165).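 Further: 0% = growth equal to vehicle treated cultures.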 The note with it: S. cerevisiae cln2 rad14 strain, at 50.0 µM, hits give high values. The essentials: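 Growth inhibition, relative to vehicle-treated controls, is the read-out. The test organism is a yeast strain with defined genetic alterations, cln2 rad14.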
Experiment [5] is described as follows: NCI Yeast Anticancer Drug Screen. Data for the bub3 strain (AID 167). The note with it: S. cerevisiae bub3 mutant strain, at 50.0 µM, hits give high values. The essentials:
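Readout: yeast growth inhibition, expressed relative to vehicle-only wells. The test organism is a mutant strain from a panel with lesions in DNA repair or checkpoint genes.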

The nature of experiment [6]: NCI Yeast Anticancer Drug Screen. Data for the mlh1 rad18 strain (AID 175). Particulars: S. cerevisiae mlh1 rad18 strain growth inhibition; at 50.0 µM; hits give high values. The essentials: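 Cells of a genetically altered yeast strain, deficient in DNA damage repair, were treated with compound. Their growth was then compared with that of vehicle-treated cultures to give inhibition.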

The panel holds about 79,000 compounds, 15% with a hit somewhere; the sample as a whole holds those more often. Values without a mark were called inactive. The source made the active and inactive calls. No stated cut-off is given here; in the data, active means growth inhibition above about 70%; inactive means the rest.

Consider `COc1cc2c(cc1OC)C(=O)N(c1ccc(O)cc1)C2=O`, for which the growth inhibition in experiment [1] was -8.25%; in experiment [2] it was -17.6%; in experiment [3] it was -7.8%; in experiment [4], 20.8%; in experiment [5] it was 12.3%; in experiment [6] it was 3.9%.
For the compound `COc1ccc(C(C#N)N(C)C)cc1OC` (stereo not drawn), the growth inhibition is -16.9% in experiment [1]; -13.6% in experiment [2]; 8% in experiment [3]; -15.1% in experiment [4]; 0.75% in experiment [5]; 5.15% in experiment [6].
Regarding `NCCCCN(CCCN)Cc1ccccc1`, the growth inhibition is -4.8% in experiment [1]; -1.25% in experiment [2]; -17.1% in experiment [3]; 11.6% in experiment [4]; -4% in experiment [5]; -58.9% in experiment [6].
Take `Cc1ccc(/C=c2\cc3oc(=O)c4cccc(c4-3)c2=O)cc1`: the growth inhibition in experiment [1] is -5.3%; in experiment [2], 18.1%; in experiment [3], 58.6%; in experiment [4], 23.6%; in experiment [5] it was 44%; in experiment [6], 19.1%.
`Cc1cc(C(N)=O)c(C(N)=O)c(=O)[nH]1`: the growth inhibition is -13.1% in experiment [1]; 2% in experiment [2]; 0% in experiment [3]; -7.5% in experiment [4]; -14.2% in experiment [5]; 15.8% in experiment [6].
For the compound `O=c1c2cc([N+](=O)[O-])ccc2[nH]n1Cc1ccccn1`, the growth inhibition in experiment [1] is 12.5%; in experiment [2] it was 10.2%; in experiment [3], -19.6%; in experiment [4], 9.45%; in experiment [5] it was -13.9%; in experiment [6], 3.8%.
Turning to `CC(=O)c1ccc(O)c(C=O)c1O`, the growth inhibition in experiment [1] was 11.7%; in experiment [2], 9.3%; in experiment [3], 27.1%; in experiment [4] it was 2.65%; in experiment [5], -2.9%; in experiment [6] it was 31.9%.
With `Cc1nc2ccccc2nc1CCC(=O)O`, the growth inhibition in experiment [1] was -22.9%; in experiment [2] it was 4.25%; in experiment [3] it was -17.4%; in experiment [4], -23.6%; in experiment [5], -11.2%; in experiment [6] it was -6.65%.
As to `COCCOC(=O)c1ccccc1C`, the growth inhibition in experiment [1] was 8.7%; in experiment [2], 2.35%; in experiment [3], 0.3%; in experiment [4] it was -27.6%; in experiment [5], 11.8%; in experiment [6], 0.55%.
As to `CC/C(=C\c1ccc(NC(C)=O)cc1)c1ccncc1`, the growth inhibition was -5.6% in experiment [1]; -16.6% in experiment [2]; 7.2% in experiment [3]; -0.85% in experiment [4]; -12.8% in experiment [5]; -4.6% in experiment [6].
As to `c1ccc(OCCSCCCCCCCCCCSCCOc2ccccc2)cc1`, the growth inhibition in experiment [1] was -5.85%; in experiment [2], -11.8%; in experiment [3], -25.6%; in experiment [4] it was -12.6%; in experiment [5], -28.6%; in experiment [6] it was -24.5%.
In the case of `CCOC(=O)/C(C#N)=C\NC(=O)NC`, the growth inhibition in experiment [1] is 3%; in experiment [2], 2.3%; in experiment [3], 2.2%; in experiment [4], -18.4%; in experiment [5], -5.25%; in experiment [6], -0.5%.
Regarding `COc1ccc(NS(=O)c2ccc(Cl)cc2)cc1` (stereo not drawn), the growth inhibition was 13% in experiment [1]; 12.8% in experiment [2]; 28.3% in experiment [3]; 8.65% in experiment [4]; 11.4% in experiment [5]; 13.9% in experiment [6].
With `O=c1cc(C(O)C(O)C(O)C(O)CO)[nH]c(=O)[nH]1` (stereo not drawn), the growth inhibition was 2.4% in experiment [1]; 7.1% in experiment [2]; 9% in experiment [3]; 24.9% in experiment [4]; -5.05% in experiment [5]; -4.6% in experiment [6].
In the case of `COc1ccc(-c2cc(-c3cc(-c4ccc(OC)cc4)on3)no2)cc1`, the growth inhibition was -1.6% in experiment [1]; -5.75% in experiment [2]; -26% in experiment [3]; -7.45% in experiment [4]; -35.5% in experiment [5]; -1.05% in experiment [6].
`O=c1c2ccccc2c(=O)n2n1C1C=CC2C1`: the growth inhibition in experiment [1] is -5%; in experiment [2], -7.15%; in experiment [3], 1.55%; in experiment [4], -6.4%; in experiment [5] it was 4.5%; in experiment [6], -4.55%.
As to `CC(=O)OCC1OC(OC(C)=O)C(Nc2ncnc3nc[nH]c23)C(OC(C)=O)C1OC(C)=O` (stereo not drawn), the growth inhibition in experiment [1] was 28.1%; in experiment [2] it was 23.9%; in experiment [3], 49.9%; in experiment [4], 11.6%; in experiment [5], 16.5%; in experiment [6], 37.8%.
Regarding `CC(C)CCCC(C)C1CCC2(C)C3CCC4C(C)(C)C(OCC(C)(C)C)CCC4(C)C3CCC12C` (stereo not drawn), the growth inhibition is 34% in experiment [1]; -5.5% in experiment [2]; 4.7% in experiment [3]; 7.3% in experiment [4]; -0.15% in experiment [5]; -5.4% in experiment [6].
In the case of `O=C(O)COc1cccc([N+](=O)[O-])c1`, the growth inhibition in experiment [1] is 3%; in experiment [2] it was -10.3%; in experiment [3], -9.9%; in experiment [4] it was -62.5%; in experiment [5] it was -5%; in experiment [6], -17.4%.
`CCCCC1CCC(C(=O)O)=NC1` (stereo not drawn): the growth inhibition was 5.65% in experiment [1]; 6.7% in experiment [2]; 25.1% in experiment [3]; -9.95% in experiment [4]; -0.45% in experiment [5]; -11.4% in experiment [6].
In the case of `CC1CCC2CCCCC2/C1=N\NC(N)=O` (stereo not drawn), the growth inhibition is -10.8% in experiment [1]; -3.9% in experiment [2]; 3.95% in experiment [3]; 2.35% in experiment [4]; 0.25% in experiment [5]; -16.7% in experiment [6].
For `CCC1(C)N=C(C(N)=O)c2ncn(N=C(C)C)c2N1` (stereo not drawn), the growth inhibition is -15.8% in experiment [1]; -30.2% in experiment [2]; -24.3% in experiment [3]; 14.2% in experiment [4]; -10.5% in experiment [5]; -16.6% in experiment [6].
In the case of `CC1CCN(C(c2ccccc2)c2ccc3ccccc3c2O)CC1` (stereo not drawn), the growth inhibition in experiment [1] was 51.8%; in experiment [2] it was 42.2%; in experiment [3], 55.4%; in experiment [4] it was -6.8%; in experiment [5], 33.6%; in experiment [6], 75% (active).
As for `CCOc1ccccc1Nc1nc(C)c(C(=O)CC(=O)C(=O)Nc2ccccc2)s1`, the growth inhibition is 45.9% in experiment [1]; 5.4% in experiment [2]; 28.2% in experiment [3]; 9.45% in experiment [4]; 29.9% in experiment [5]; 12.9% in experiment [6].
`NC(CC(F)(F)F)C(=O)O` (stereo not drawn): the growth inhibition was 22.9% in experiment [1]; 4.2% in experiment [2]; 16.7% in experiment [3]; 31.3% in experiment [4]; -2.65% in experiment [5]; 11.9% in experiment [6].
Take `CCCCCCCCCCCCOc1ccc(Sc2ccc([N+](=O)[O-])cc2)cc1`: the growth inhibition was 30.2% in experiment [1]; 2.55% in experiment [2]; 35.1% in experiment [3]; -34.3% in experiment [4]; 5.1% in experiment [5]; 25.8% in experiment [6].
Turning to `CCN(CC)c1nc(=O)c(C(=O)C(C)(C)C)c(C(C)(C)C)o1`, the growth inhibition in experiment [1] is -14.9%; in experiment [2], -39%; in experiment [3] it was -34.1%; in experiment [4], -11.8%; in experiment [5] it was -9.15%; in experiment [6] it was -17.1%.
On to `CC(=O)N(CN1C(=O)CCC1C(=O)O)c1cccc(O)c1` (stereo not drawn), for which the growth inhibition in experiment [1] was 8.45%; in experiment [2], 9%; in experiment [3] it was -10.2%; in experiment [4], -5.7%; in experiment [5] it was -12.7%; in experiment [6] it was -66.7%.
`CCOC(=O)c1nc2ccc(C(F)(F)F)cc2nc1NCc1ccc(F)cc1`: the growth inhibition in experiment [1] was -13.9%; in experiment [2], 7.6%; in experiment [3], 20.7%; in experiment [4] it was 10.2%; in experiment [5], 12.9%; in experiment [6], -48.2%.
For `CCOC(=O)NNC(N)=O`, the growth inhibition was -2.8% in experiment [1]; -19.2% in experiment [2]; -18% in experiment [3]; -22.1% in experiment [4]; 1.8% in experiment [5]; -10.5% in experiment [6].
As for `CC(=O)c1ccccc1C`, the growth inhibition in experiment [1] is -32.6%; in experiment [2] it was -69.5%; in experiment [3], -43.7%; in experiment [4] it was -1.25%; in experiment [5], -38.1%; in experiment [6] it was -22.3%.
With `CCC(CO)(C(=O)O)c1ccccc1` (stereo not drawn), the growth inhibition in experiment [1] is 1.85%; in experiment [2] it was 22.2%; in experiment [3], 4.95%; in experiment [4], 46.9%; in experiment [5] it was 4.6%; in experiment [6], 2.3%.
In the case of `COCC1(c2ccccc2)NC(=O)N(C)C1=O` (stereo not drawn), the growth inhibition in experiment [1] was -3.05%; in experiment [2], -2.15%; in experiment [3], -1.35%; in experiment [4] it was -9.15%; in experiment [5], -7.35%; in experiment [6], -2%.
As for `CC(=O)c1cccc(NCn2nnc3ccccc32)c1`, the growth inhibition is -47.5% in experiment [1]; -8.65% in experiment [2]; -62.3% in experiment [3]; -4.25% in experiment [4]; -45.4% in experiment [5]; -34.5% in experiment [6].
For `O=C(N/N=C\c1ccc(Cl)cc1Cl)C1CC1`, the growth inhibition in experiment [1] was -19.8%; in experiment [2], -3.8%; in experiment [3] it was -7.6%; in experiment [4], -19.2%; in experiment [5], -19.3%; in experiment [6], -24.9%.
As for `CC1(O)CCCCCCC1`, the growth inhibition in experiment [1] was 0.85%; in experiment [2], -3.6%; in experiment [3] it was 26.6%; in experiment [4] it was 0.7%; in experiment [5], 7.9%; in experiment [6], 7.8%.
As for `C/C(=N/NC(N)=O)C(=O)O`, the growth inhibition was -0.15% in experiment [1]; 10.7% in experiment [2]; 2.5% in experiment [3]; -48.4% in experiment [4]; -2.95% in experiment [5]; 13.7% in experiment [6].
On to `CN=C(Nc1cccc(C(F)(F)F)c1)SCc1ccc(N=C=S)cc1`, for which the growth inhibition is 9.7% in experiment [1]; 28.3% in experiment [2]; 60% in experiment [3]; 10.2% in experiment [4]; 38.8% in experiment [5]; 38.5% in experiment [6].
